Test results published in PubChem BioAssay (EPA / NIEHS).
“And” between values parts separate entries of the source, which are not always exact repeats. Equal values may be shown once. Inconclusive results are not listed. Some structures have more than one record in an assay (separate samples or runs), and their calls can disagree. The source made the active and inactive calls. How the source made its calls, unless noted: active means hit-call score of the fitted dose curve at least 0.9, where 1 is the maximum; inactive means score below 0.9.

Legend:
[1] = CCTE_Deisenroth_AIME_384WELL_CTox_Active: Cytotoxicity Assessment (CTOX) in CCTE's 384-well Estrogen Receptor Transactivation Assay with AIME metabolic competence (metabolism positive), Deisenroth Lab (AID 2284037; active means hit-call score of the fitted dose curve at least 0.9, where 1 is the maximum;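 further: chemicals first conditioned 2 h by alginate-bound induced rat liver S9 before cells; activity means signal loss indicating cell death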)
Method in brief: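 Cytotoxicity in VM7Luc4E2 breast cells, 24 hour, measured as protease-substrate fluorescence loss, after 2-hour metabolic conditioning with induced rat hepatic S9 in alginate microspheres. Concentrations 0.002 - 200 uM, 10 points, bidirectional fitting.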

[2] = biological target: Estrogen receptor (Homo sapiens) (UniProt P03372); experiment: CCTE_Deisenroth_AIME_384WELL_LUC_Inactive: CCTE's 384-well Estrogen Receptor Transactivation Assay without AIME metabolic competence (ERTA luciferase; metabolism negative), Deisenroth Lab (AID 2284038; active means hit-call score of the fitted dose curve at least 0.9, where 1 is the maximum;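 further: VM7Luc4E2 breast cells given medium preincubated 2 h with S9-free microspheres; hits raise estrogen receptor luciferase signal so potencies reflect agonists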)
Estrogen receptor (Homo sapiens), sequence (P03372 whole entry, looked up): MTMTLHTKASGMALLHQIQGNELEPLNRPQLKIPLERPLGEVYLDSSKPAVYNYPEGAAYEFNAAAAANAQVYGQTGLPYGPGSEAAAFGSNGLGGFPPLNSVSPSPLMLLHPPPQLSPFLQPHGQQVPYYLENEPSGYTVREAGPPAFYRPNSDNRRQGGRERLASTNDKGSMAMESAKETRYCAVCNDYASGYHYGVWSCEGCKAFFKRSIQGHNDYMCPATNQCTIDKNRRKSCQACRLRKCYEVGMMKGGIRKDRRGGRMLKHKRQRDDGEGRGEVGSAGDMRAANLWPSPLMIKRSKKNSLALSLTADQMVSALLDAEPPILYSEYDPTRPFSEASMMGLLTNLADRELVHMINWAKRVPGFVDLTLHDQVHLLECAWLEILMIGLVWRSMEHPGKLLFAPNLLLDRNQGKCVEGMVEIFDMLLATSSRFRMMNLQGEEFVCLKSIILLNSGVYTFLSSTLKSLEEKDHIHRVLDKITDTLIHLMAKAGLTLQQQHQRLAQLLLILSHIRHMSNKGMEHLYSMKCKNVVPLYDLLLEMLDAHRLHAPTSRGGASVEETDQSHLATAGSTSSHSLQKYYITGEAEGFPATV
Method in brief: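 Metabolism-negative mode: AIME lids stamped in alginate-water, no hepatic S9. 2 h chemical incubation → medium onto VM7Luc4E2 ERTA, 24 h. Readout luciferase luminescence; gain-of-signal fit vs 17beta-estradiol. Conc. 0.002 - 200 uM.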

[3] = CCTE_Deisenroth_AIME_384WELL_CTox_Inactive: Cytotoxicity Assessment (CTOX) in CCTE's 384-well Estrogen Receptor Transactivation Assay without AIME metabolic competence (metabolism negative), Deisenroth Lab (AID 2284039; active means hit-call score of the fitted dose curve at least 0.9, where 1 is the maximum;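 further: cell viability via live-cell protease substrate cleaved to fluorescent probe; cells exposed 24 h to medium preincubated 2 h with alginate-water beads without S9; loss of fluorescence signal means loss of viability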)
Method in brief: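 Fluorescent protease-substrate viability readout after 24 h exposure of VM7Luc4E2 cells to conditioned medium. Chemicals (0.002–200 uM) first sat 2 h over alginate-water beads, no S9. Data fitted bidirectionally, loss of signal meaning viability loss.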

[4] = biological target: Estrogen receptor (Homo sapiens) (UniProt P03372); experiment: CCTE_Deisenroth_AIME_384WELL_LUC_Shift: CCTE's 384-well Estrogen Receptor Transactivation Assay with AIME metabolic competence data shift (ERTA luciferase; difference in metabolism positive and negative), Deisenroth Lab (AID 2284041);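 further: shift is response with S9 minus without S9 so positive means metabolism raised ER signal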
Method in brief: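 Test chemicals (0.002–200 uM, 10-point) were pre-incubated 2 h with alginate microspheres containing phenobarbital/beta-naphthoflavone-induced male Sprague Dawley rat liver S9 or water, then medium was transferred to VM7Luc4E2 cells for 24 h luciferase readout; shift = S9-positive minus S9-negative normalized response.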

[5] = CCTE_Shafer_MEA_dev_firing_rate_mean: CCTE's Neural Network Formation Assay for Mean Firing Rate, Shafer Lab (AID 2284031);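 on AC50: curve fitted for loss of firing so AC50 reflects decreased mean firing rate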
Method in brief: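 Extracellular spike frequency, AUC over DIV 5–12 recordings, in rat cortical neuron MEA cultures dosed from plating; loss direction vs DMSO.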

[6] = CCTE_Shafer_MEA_dev_active_electrodes_number: CCTE's Neural Network Formation Assay for Number of Active Electrodes, Shafer Lab (AID 2284040; active means hit-call score of the fitted dose curve at least 0.9, where 1 is the maximum;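 on AC50: potency for loss of active electrodes versus DMSO so lower counts are hits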)
Method in brief: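 Developing rat cortical networks on MEAs, exposed DIV 0–12. Value is the AUC of active-electrode counts (≥5 spikes/min) from days 5, 7, 9, 12, relative to DMSO.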

[7] = CCTE_Shafer_MEA_dev_burst_rate: CCTE's Neural Network Formation Assay for Burst Rate, Shafer Lab (AID 2284042);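 on AC50: potency for loss of burst rate below DMSO control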
Method in brief: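 Exposure ran continuously over 12 days of network development in rat cortical cultures, with compound refreshed during full media changes on DIV 5 and 9. Single-electrode bursts per recording time, well-mean over active electrodes, trapezoidal AUC across days 5–12, fitted downward relative to DMSO.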

[8] = CCTE_Shafer_MEA_dev_bursting_electrodes_number: CCTE's Neural Network Formation Assay for Number of Bursting Electrodes, Shafer Lab (AID 2284043; active means hit-call score of the fitted dose curve at least 0.9, where 1 is the maximum;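 on AC50: potency is for loss of bursting electrodes relative to DMSO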)
Method in brief: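 Number of electrodes reaching ≥1 burst every 2 min was recorded at DIV 5, 7, 9 and 12 and collapsed as trapezoidal area under the curve. Cultures were rat cortical neurons on MEA plates, dosed continuously from plating with medium and treatment refreshed on DIV 5 and 9.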

[9] = CCTE_Shafer_MEA_dev_per_burst_interspike_interval: CCTE's Neural Network Formation Assay for Burst Interspike Interval, Shafer Lab (AID 2284044);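 further: mean spike spacing inside bursts as AUC over recordings on days 5 7 9 12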;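 on AC50: potency for a decrease of within-burst interspike interval below DMSO level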
Method in brief: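 Spontaneous activity of maturing rat cortical networks is recorded on DIV 5, 7, 9 and 12 under chronic compound exposure beginning at plating. Endpoint: burst interspike interval well-mean, collapsed into trapezoidal AUC and fitted in the negative direction relative to DMSO.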

[10] = CCTE_Shafer_MEA_dev_burst_duration_mean: CCTE's Neural Network Formation Assay for Mean Burst Duration, Shafer Lab (AID 2284045);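 on AC50: curve fitted for loss meaning shorter burst duration than DMSO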
Method in brief: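 Mean single-electrode burst duration (first to last spike), averaged over bursting electrodes per well, then integrated as area-under-curve across recordings at days 5, 7, 9 and 12. Rat cortical cultures on MEAs, compound present from plating, refreshed at feeds.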

[11] = CCTE_Shafer_MEA_dev_interburst_interval_mean: CCTE's Neural Network Formation Assay for Mean Interburst Interval, Shafer Lab (AID 2284046);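 further: well-mean interburst interval of bursting electrodes as AUC over four recording days; curve fitted for decrease in interburst interval relative to DMSO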
Method in brief: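 Primary rat cortical neurons on PEI-coated 48-well MEA plates (laminin added with cells at plating) (16 electrodes/well), exposed from plating day 0 with renewal at DIV 5 and 9. Mean inter-burst interval averaged over bursting electrodes, AUC across days 5, 7, 9, 12; DMSO baseline.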

[12] = CCTE_Shafer_MEA_dev_inter_network_spike_interval_mean: CCTE's Neural Network Formation Assay for Mean Inter-network Spike Interval, Shafer Lab (AID 2284047);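 on AC50: potency for a decrease in mean inter-network spike interval below DMSO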
Method in brief: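 Mean time between consecutive network-spike peaks, recorded extracellularly (adaptive spike detection) on DIV 5, 7, 9 and 12, summarized as trapezoidal AUC. Rat cortical cultures on MEAs dosed continuously days 0–12, re-dosed at feeds; loss-of-signal fit relative to DMSO.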

[13] = CCTE_Shafer_MEA_dev_network_spike_number: CCTE's Neural Network Formation Assay for Number of Network Spikes, Shafer Lab (AID 2284048);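 further: synchronized bursts across electrodes counted on days 5 7 9 12 and integrated as AUC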;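 on AC50: fit as a loss of signal meaning fewer network spikes than DMSO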
Method in brief: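 Number of network spikes (coordinated firing across electrodes) recorded on days 5, 7, 9 and 12 and summarised as area under the curve. Rat cortical cultures on MEA, continuous compound exposure with full medium/treatment exchange at DIV 5 and 9.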

[14] = CCTE_Shafer_MEA_dev_network_spike_peak: CCTE's Neural Network Formation Assay for Mean Number of Electrodes in Network Spike, Shafer Lab (AID 2284049);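 on AC50: fitted for loss of signal meaning fewer electrodes in network spikes than DMSO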
Method in brief: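 Rat cortical primary culture, 1.5 x 10^5 cells/well, 48-well MEA (16 electrodes/well). Dosing day 0 through DIV 12, full media/compound exchange DIV 5, 9. AxIS adaptive spike detection; AUC over days 5/7/9/12; loss-of-signal vs DMSO.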

[15] = CCTE_Shafer_MEA_dev_spike_duration_mean: CCTE's Neural Network Formation Assay for Mean Spike Duration, Shafer Lab (AID 2284051);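 further: mean network spike duration pooled as area under curve over DIV 5 to 12 recordings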;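 on AC50: potency for a decrease in mean network spike duration versus DMSO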
Method in brief: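 Spontaneous activity was recorded on days 5, 7, 9 and 12 from rat cortical cultures grown on microelectrode arrays and dosed continuously from day 0, with media and compound renewed after the DIV 5 and 9 recordings. Network-spike duration was collapsed by area under the curve.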

[16] = CCTE_Shafer_MEA_dev_network_spike_duration_std: CCTE's Neural Network Formation Assay for Standard Deviation of Network Spike Duration, Shafer Lab (AID 2284052);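 further: hits are decreases in network spike duration SD versus DMSO vehicle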
Method in brief: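 Network spike duration variability was collapsed across recordings on days 5, 7, 9 and 12 by trapezoidal area-under-curve and fitted downward against DMSO. Cultures were rat cortical neurons on PEI-coated MEA plates, dosed continuously from plating, refed with compound DIV 5/9.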

[17] = CCTE_Shafer_MEA_dev_per_network_spike_spike_number_mean: CCTE's Neural Network Formation Assay for Mean Number of Spikes in a Network Spike, Shafer Lab (AID 2284053);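 on AC50: fitted as decrease in spikes per network spike relative to DMSO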
Method in brief: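 Mean spike count within each network spike, taken in a 0.05 s window at its peak, was recorded on days 5, 7, 9 and 12 and integrated as trapezoidal area under the curve. Rat cortical cultures on MEA plates received continuous compound from day 0, refreshed at medium changes on DIV 5 and 9.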

[18] = CCTE_Shafer_MEA_dev_per_network_spike_spike_percent: CCTE's Neural Network Formation Assay for Percent of Spikes in a Network Spike, Shafer Lab (AID 2284054)
Method in brief: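 Metric: fraction of spikes falling in a 0.05 s window at network-spike peaks. Recordings were made on days 5, 7, 9 and 12 and collapsed by trapezoidal AUC. Cultures were rat cortical neurons on MEA plates, dosed continuously from plating, re-dosed at media changes.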

[19] = test system: DIO2 (gene 1734); experiment: CCTE_GLTED_hDIO2: CCTE's human Deiodinase 2 (DIO2) Inhibition Assay, Great Lakes Toxicology and Ecology Division (GLTED) Lab (AID 2284050; active means hit-call score of the fitted dose curve at least 0.9, where 1 is the maximum)
Method in brief: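 Triplicate cell-free incubations (3 h) of human DIO2 with chemical preceded colorimetric Sandell-Kolthoff quantitation of liberated iodide; DMSO served as negative control for curve fitting.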

[20] = test system: DIO3 (gene 1735); experiment: CCTE_GLTED_hDIO3: CCTE's human Deiodinase 3 (DIO3) Inhibition Assay, Great Lakes Toxicology and Ecology Division (GLTED) Lab (AID 2284055; active means hit-call score of the fitted dose curve at least 0.9, where 1 is the maximum;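 further: potency is for inhibition seen as loss of released iodide signal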)
Method in brief: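 Steps: incubate adenovirus-produced hDIO3 with chemical for 3 hours; detect freed iodide via cerium-arsenic Sandell-Kolthoff colorimetry; compare with DMSO baseline.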

Measured: AC50

C[C@H]1[C@H](c2ccc(Cl)cc2)SC(=O)N1C(=O)NC1CCCCC1
inactive: [1] | [2] | [3] | [4]

O=[N+]([O-])/N=C1\NCCN1Cc1ccc(Cl)nc1
active: [17] 15 µM
not listed: [1] | [2] | [3] | [4] | [19] | [20]
inactive: all other assays above

OCCOc1ccccc1
inactive: [1] | [3]
active: [2] 43.5 µM | [4] 23.8 µM

CCOCN(C(=O)CCl)c1c(C)cccc1CC
active: [19] 58.9 µM | [20] 58.1 µM
inactive: [1] | [4]

CC1(C)C(C=C(Cl)Cl)C1C(=O)OC(C#N)c1ccc(F)c(Oc2ccccc2)c1 (configuration not stated)
inactive: [5] | [7] | [9] | [11] | [12] | [16]
active: [5] 1.15 µM and 9.57 µM | [6] 10 µM and 26.4 µM and 10.4 µM | [7] 1.07 µM and 259 nM | [8] 2.28 µM and 25.9 µM and 9.56 µM | [9] 10 µM | [10] 2.04 µM and 8.68 µM and 7.93 µM | [11] 49.9 µM and 21 µM | [13] 235 nM and 10.6 µM and 6.32 µM | [14] 10 µM and 11.1 µM and 15 µM | [15] 5.46 µM and 10.2 µM and 8.39 µM | [16] 3.51 µM and 3.76 µM | [17] 3.15 µM and 12.1 µM and 11.9 µM | [18] 1.72 µM and 13.6 µM and 4.24 µM

Oc1ccc(Cl)cc1Cc1ccccc1
active: [19] 132 µM | [20] 158 µM

CC1(c2ccc(Oc3ccccc3)cc2)OC(=O)N(Nc2ccccc2)C1=O (configuration not stated)
active: [5] 8.59 µM | [6] 4.84 µM | [7] 7.84 µM | [8] 4.99 µM | [9] 7.68 µM | [11] 4.55 µM | [12] 3.1 µM | [13] 3.39 µM | [14] 5.73 µM | [15] 3.17 µM | [16] 3.66 µM | [17] 4.26 µM | [18] 2.47 µM
inactive: [10]

COP(=O)(OC)OC=C(Cl)Cl
active: [5] 9.72 µM | [6] 5.4 µM | [7] 1.16 µM | [8] 0.659 µM | [9] 10.1 µM | [11] 2.02 µM | [13] 0.983 µM | [14] 2.87 µM | [15] 1.45 µM | [16] 0.852 µM | [17] 1.94 µM | [18] 1.99 µM
inactive: [5] | [1] | [2] | [6] | [4] | [7] | [8] | [9] | [10] | [11] | [12] | [13] | [14] | [15] | [16] | [17]

CCc1ccc(C(=O)NN(C(=O)c2cc(C)cc(C)c2)C(C)(C)C)cc1
inactive: [1] | [2] | [3] | [4]

ClC1C(Cl)C(Cl)C(Cl)C(Cl)C1Cl (configuration not stated)
not listed: [1] | [2] | [3] | [4] | [11] | [19] | [20]
inactive: all other assays above

CNC(=O)CSP(=S)(OC)OC
active: [5] 79.3 µM | [6] 77.4 µM and 18.9 µM | [7] 78.2 µM | [8] 66.4 µM and 21.9 µM | [14] 50 µM and 15 µM | [15] 50 µM | [17] 50 µM | [18] 50 µM and 15 µM
inactive: [5] | [7] | [9] | [10] | [11] | [12] | [13] | [15] | [16] | [17]

COP(=S)(OC)Oc1ccc([N+](=O)[O-])cc1
active: [6] 20.2 µM | [8] 15 µM | [14] 23.4 µM | [17] 24.6 µM
not listed: [1] | [2] | [3] | [4] | [19] | [20]
inactive: all other assays above

Oc1cc(Cl)ccc1Oc1ccc(Cl)cc1Cl
inactive: [3] | [10] | [12] | [13]
active: [5] 10 µM | [6] 9.79 µM | [7] 8.47 µM | [8] 9.29 µM | [9] 16 µM | [11] 15.6 µM | [14] 9.85 µM | [19] 84 µM | [15] 10 µM | [16] 7.04 µM | [17] 9.32 µM | [18] 9.46 µM | [20] 85.5 µM

CNC(=O)Oc1ccccc1OC(C)C
inactive: [2] | [4]
